# Laboratory results from PubChem BioAssay (NCI).
# This is part of a sample that, as a whole, favours compounds with a hit. Of some 83,000 tested, about 20% had one in any assay.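 In brief: 96-well plates, 48 h treatment, single concentration, percent growth endpoint.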 Values without a mark were called inactive. The source made the active and inactive calls. The calls were made as follows: active = growth percent below 10; inactive = the rest.
# Tests used:
# Assay in all cases: NCI-60 one-dose screen, 48 h (100 = growth as untreated, 0 = no growth, -100 = all killed)
# Details in all cases: 10 µM unless noted
# DU-145 prostate = test system: DU-145 prostate
# K-562 leukemia = test system: K-562 leukemia
# MALME-3M melanoma = test system: MALME-3M melanoma
# MDA-MB-231 breast = test system: MDA-MB-231 breast
# RXF 393 renal = test system: RXF 393 renal
# SF-268 CNS = test system: SF-268 CNS
# SF-295 CNS = test system: SF-295 CNS
# SF-539 CNS = test system: SF-539 CNS
# UACC-257 melanoma = test system: UACC-257 melanoma
# M14 melanoma = test system: M14 melanoma
Structure (SMILES),growth (DU-145 prostate),growth (K-562 leukemia),growth (MALME-3M melanoma),growth (MDA-MB-231 breast),growth (RXF 393 renal),growth (SF-268 CNS),growth (SF-295 CNS),growth (SF-539 CNS),growth (UACC-257 melanoma),growth (M14 melanoma)
CN(CCCCN(C[C@H]1Cc2ncccc2CN1)[C@H]1CCCc2cccnc21)C1CCC(F)(F)CC1,97.9%,72.3%,153%,65.7%,89.9%,87.8%,96.5%,99.2%,89.2%,101%
Brc1cccc(-c2cc(-c3ccc4c(c3)OCCCO4)[nH]n2)c1,69.3% [25 µM],17.4% [25 µM],52.9% [25 µM],49.4% [25 µM],82.4% [25 µM],68.8% [25 µM],62.3% [25 µM],77.1% [25 µM],96.7% [25 µM],49.6% [25 µM]
O=C(C1=Cc2cc3ccccc3n2Cc2cnnn21)c1ccccc1,85.6%,21.4%,76.9%,54.3%,54.6%,58.8%,56.3%,57.8%,74.6%,22.2%
CCCCOc1ccc(/C=C2/SC(N3CCCC3)=NC2=O)cc1,80.9%,82%,97.9%,95.6%,90.9%,98.7%,93.8%,87.9%,102%,95.4%
NC(=S)N/N=C(/CCN1CCCC1)CC(C1=C(O)C2=CCCCC2OC1=O)c1ccccc1 (stereo not given),87.3%,38.8%,73%,70.4%,106%,89.6%,98.5%,95.4%,73.1%,79%
COc1ccc(-c2nc(/C=N/Nc3cc(C)nc4ccc(Cl)cc34)c(C)o2)cc1,-94.1% (active),-35% (active),-90.9% (active),-95.9% (active),-96.8% (active),-71.8% (active),-73.5% (active),-90% (active),104%,-75.6% (active)
CCCCCCN1CSC(=S)N(CCCCCC)C1,113%,110%,95.2%,97.4%,106%,104%,98.2%,102%,104%,96.5%
COc1ccc(/C=C2\Oc3cc(OCCCN4CCCC4)ccc3C2=O)cc1,95.4%,-25% (active),108%,93.8%,78.9%,88.9%,98.7%,79.7%,101%,84.4%
COc1cc(C(=O)/C=C/c2c(C)n([O-])c3ccc(C(F)(F)F)cc3[n+]2=O)cc(OC)c1OC,91.3%,52.9%,106%,99.6%,-35.4% (active),96.1%,105%,96.5%,74.2%,88.9%
COc1ccc(Nc2nn3c(-c4ccccc4)cc(-c4ccccc4)nc3c2C(N)=O)c(OC)c1,38.2%,58.1%,44.7%,29.3%,84.7%,53.4%,37.5%,13.4%,62.4%,51.3%
C=C1CC2(OC1=O)C(=O)N(CCCN1C(=O)C3(CC(=C)C(=O)O3)c3ccccc31)c1ccccc12 (stereo not given),37.4%,5.21% (active),-48.5% (active),-29.2% (active),-61.1% (active),70.6%,82.1%,9.24% (active),30.4%,19.1%
CCOC(=O)CN1/C(=N/c2sc3c(c2C(=O)OCC)CCN(C(=O)OCC)C3)SC(=O)/C1=C\C(=O)OC,104%,64.2%,101%,89.2%,90.9%,90.8%,98%,93.9%,92.8%,95%
CN(C[C@H]1Cc2c(cccc2N2CCN(Cc3ccccn3)CC2)CN1)[C@H]1CCCc2cccnc21,66.6%,9.95% (active),88.3%,70.2%,77.9%,63.8%,43.4%,83%,93.1%,62.3%
O=C1C2(c3ccccc3)C(c3ccccc3)=C(c3ccccc3)C1(c1ccccc1)C1CC=CC12 (stereo not given),101%,69.3%,82.9%,70.7%,84.6%,91.1%,68.1%,89.3%,78.4%,95.4%
